PubChem BioAssay AID1159580 (chemical genetic matrix, 2015)
The campaign covered roughly 5,500 compounds. About 2,000 (36%) were called active. Inconclusive results (about 18%) are left out. Cut-off read from the data, not from the text of the source: active = normalized growth mostly below about 0.91 (no sharp cut-off); inconclusive = no clear call, values can overlap the other calls; inactive = mostly above about 0.92. This is one part of the list.

Test: chemical genetic growth profiling, strain panel (AID 1159580);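 note: tested at 20 µM; growth read once vehicle control cultures reached saturation at 30 °C; 1 = growth at the plate median or of vehicle wells; lower values mean less growth of the strain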
Settings: S. cerevisiae deletion strains, growth OD

Measured: normalized growth

O=C(Nc1cccc(C(=O)Nc2ccc(S(=O)(=O)O)c3cc(S(=O)(=O)O)cc(S(=O)(=O)O)c23)c1)Nc1cccc(C(=O)Nc2ccc(S(=O)(=O)O)c3cc(S(=O)(=O)O)cc(S(=O)(=O)O)c23)c1
inactive: locus YAL040C, strain CLN3, hits give low values 1.05 | locus YCL061C, strain MRC1 (second series), hits give low values 0.981 | locus YDR150W, strain NUM1, hits give low values 0.976 | locus YDR363W, strain ESC2, hits give low values 1.02 | locus YER002W, strain NOP16, hits give low values 0.968 | locus YMR263W, strain SAP30, hits give low values 0.973 | locus YNL153C, strain GIM3, hits give low values 0.977 | locus YNL175C, strain NOP13, hits give low values 0.978 | locus YNL197C, strain WHI3, hits give low values 0.968 | locus YNL224C, strain SQS1, hits give low values 0.981 | locus YOR083W, strain WHI5 (second series), hits give low values 0.97
